PubChem BioAssay (NCI)
Compounds without any hit were thinned out: in the full panel of roughly 83,000, 20% have a hit.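 Compound tested at a single concentration for 48 hours in 96-well plates; a percent growth value below 10 was scored as active.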 Values without a mark were called inactive. Activity calls are given as the source filed them.

Tests used:
Test in all cases: NCI-60 one-dose screen, 48 h (100 = growth as untreated, 0 = no growth, -100 = all killed)
Conditions in all cases: 10 µM unless noted
[1] = test system: NCI-H23 lung
[2] = test system: NCI-H226 lung
[3] = test system: NCI-H322M lung
[4] = test system: HOP-62 NSCLC
[5] = test system: NCI-H460 lung
[6] = test system: HOP-92 NSCLC
[7] = test system: NCI-H522 lung
[8] = test system: A549/ATCC NSCLC
[9] = test system: 786-0 renal
[10] = test system: COLO 205 colon
[11] = test system: DU-145 prostate
[12] = test system: K-562 leukemia
[13] = test system: MALME-3M melanoma
[14] = test system: MDA-MB-231 breast
[15] = test system: RXF 393 renal
[16] = test system: SF-268 CNS
[17] = test system: SF-295 CNS
[18] = test system: SF-539 CNS
[19] = test system: UACC-257 melanoma
[20] = test system: M14 melanoma

Row | Structure (SMILES) | growth [1] | growth [2] | growth [3] | growth [4] | growth [5] | growth [6] | growth [7] | growth [8] | growth [9] | growth [10] | growth [11] | growth [12] | growth [13] | growth [14] | growth [15] | growth [16] | growth [17] | growth [18] | growth [19] | growth [20]
1 | COc1ccc(N=Nc2c(N)nn3c(-c4cc5cc(Br)ccc5oc4=O)ccnc23)cc1 | -4.72% (active) | -42.1% (active) | 30.1% | 2.1% (active) | 3.1% (active) | -3.29% (active) | 0.558% (active) | 39.3% | 5.11% (active) | 35.8% | 37.3% | 48.4% | 46.4% | -27.3% (active) | -41.8% (active) | 23.2% | -33.6% (active) | 15.6% | 78.1% | 52.5%
2 | Cc1ccc(C2CC(c3ccc(S(=O)(=O)NCCNc4nc(N(C)C)nc(N5CCOCC5)n4)cc3)=Nc3c(N)nc(N)nc3N2)cc1 (stereo not given) | 72% | 63.8% | 77.3% | 63.9% | 53.6% | -9.13% (active) | 80.1% | 62.2% | 32.8% | 72.3% | 66% | 22.8% | 57.3% | 31% | 10.6% | 45.2% | 32.7% | 43.8% | 72.6% | 44.7%
3 | O=C(NNC(=S)NCCc1ccccc1)c1ccc(OCc2nc3ccc(Cl)cc3[nH]2)cc1 | 66.3% | 97.7% | 88.8% | 97.4% | 82.3% | 144% | 78.7% | 73.8% | 79.1% | 131% | 79.4% | 29.6% | 65.5% | 95.5% | 93% | 70.4% | 61.4% | 84.3% | 79.9% | 93.9%
4 | CCOC(=O)/C(F)=C/C1CC1C(c1ccccc1)c1ccccc1 (stereo not given) | 73.8% | 91.8% | 80.6% | 125% | 38.7% | 84.1% | 94.8% | 91.7% | 93% | 117% | 106% | 70.4% | 81.2% | 88.4% | 77.2% | 99.1% | 88.7% | 96.5% | 105% | 91.7%
5 | N#CCc1nnc(NC(=O)c2ccc(-n3c(=O)[nH]c4ccccc4c3=O)cc2)s1 | 93% | 106% | 101% | 101% | 100% | 98.1% | 89.3% | 105% | 106% | 105% | 128% | 101% | 95.3% | 95.5% | 112% | 115% | 93.6% | 97.9% | 104% | 108%
6 | O=C(NC(=S)N1CCN(c2ncnc3c2cnn3-c2ccccc2)CC1)c1ccc(F)cc1 | 77.5% | 84.9% | 75.8% | 70.6% | 43.8% | 67.9% | 57.6% | 76.2% | 98.6% | 90.4% | 86.4% | 51.3% | 78.1% | 84.2% | 77% | 80.2% | 69.3% | 73.8% | 89% | 86.8%
7 | OC(c1ccccc1)(c1ccccc1)C1CCN(c2ccc3nnc(Cl)n3n2)CC1 | 36.8% | 11.2% | 74.1% | 63.7% | 19.8% | 19.7% | -60.4% (active) | 36.3% | 41.8% | -29.4% (active) | 54.6% | 10.7% | 26.8% | 68% | 32.8% | 63.7% | 19% | 51.8% | 72.9% | 39.2%
8 | CCOC(=O)c1ccc(NC(=S)NC(=O)c2ccc(NC(=O)C(C)C)cc2OC)cc1 | 15.9% | 22.3% | 74.9% | 53.9% | 44.5% | 33.6% | 30.9% | 80.2% | 85.2% | 37.5% | 78.2% | 10.7% | 3.16% (active) | 47.2% | 74.2% | 68.1% | 36.8% | 79.6% | 42% | 34.1%
